# Results filed as inconclusive are left out. A structure can be active in one record and inactive in another. Active and inactive are the calls of the source. How the source made its calls, unless noted: active means hit-call score of the fitted dose curve at least 0.9, where 1 is the maximum; inactive means score below 0.9.
# How the values were obtained:
# [1] = biological target: human RAR-related Orphan Receptor beta (RORb), RORB (gene 6096) (UniProt Q92753); assay: ATG_RORb_TRANS: Attagene TRANS-FACTORIAL HepG2 Assay for human RAR-related Orphan Receptor beta (RORb) (AID 2283010; active means hit-call score of the fitted dose curve at least 0.9, where 1 is the maximum)
# Procedure, shortened: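 In this TRANS-format test, human HepG2 cells express chimeric NR-Gal4 fusion proteins driving GAL4-UAS reporters. After 24 h dosing, reporter transcripts are measured by fluorescent RT-PCR/capillary electrophoresis, with DMSO as negative control.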
# [2] = biological target: Retinoic acid receptor RXR-alpha (Homo sapiens) (UniProt P19793); assay: ATG_RXRa_TRANS: Attagene TRANS-FACTORIAL HepG2 Assay for human Retinoid X Receptor alpha (RXRa) (AID 2283012; active means hit-call score of the fitted dose curve at least 0.9, where 1 is the maximum)
# Procedure, shortened: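 Cells (HepG2) carried transiently transfected GAL4-responsive reporter units. Following a 24 h chemical incubation, reporter mRNA induction was read via RT-PCR fragment analysis; DMSO served as negative control and baseline.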
# [3] = read-out: E-selectin (Homo sapiens) (UniProt P16581); assay: BSK_3C_Eselectin: BioMAP Diversity Plus: 3C Assay for Eselectin Biomarker Activity (AID 2283015); conditions: primary human endothelial cells (HUVEC); actives raise or lower the signal;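 on outcome: cell surface E-selectin protein quantified by ELISA 24 h after dosing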
# Procedure, shortened: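 ELISA read-out of E-selectin on endothelial monolayers after 24 h chemical treatment. Human umbilical vein primary cells served as the system, with DMSO defining baseline activity for bidirectional fitting.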
# [4] = read-out: Interleukin-1 alpha (IL1a), IL1A (gene 3552); assay: BSK_BE3C_IL1a: BioMAP Diversity Plus: BE3C Assay for Interleukin-1 alpha (IL1a) Biomarker Activity (AID 2283016); conditions: primary human bronchial epithelial cells; actives raise or lower the signal
# Procedure, shortened: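 Cultures of primary human bronchial epithelial cells receive test chemical. After 24 h, IL-1a is quantified by ELISA, while parallel wells are fixed in TCA and SRB-stained for total protein. Changes in either direction are fitted relative to DMSO.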
# [5] = read-out: Monocyte Chemoattractant Protein-1 (MCP1), CCL2 (gene 6347); assay: BSK_3C_MCP1: BioMAP Diversity Plus: 3C Assay for Monocyte Chemoattractant Protein-1 (MCP1) Biomarker Activity (AID 2283017); conditions: primary human endothelial cells (HUVEC); actives raise or lower the signal
# Procedure, shortened: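 ELISA read-out of MCP-1 from human umbilical vein endothelial cell cultures harvested 24 h post-dosing. Gain or loss of signal was fitted relative to DMSO.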
# [6] = read-out: Monocyte Chemoattractant Protein-1 (MCP1), CCL2 (gene 6347); assay: BSK_4H_MCP1: BioMAP Diversity Plus: 4H Assay for Monocyte Chemoattractant Protein-1 (MCP1) Biomarker Activity (AID 2283018); conditions: primary human endothelial cells (HUVEC); actives raise or lower the signal
# Procedure, shortened: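 Readout: MCP-1 ELISA on compound-treated HUVEC, sampled 24 h post-dosing. Baseline and negative control DMSO; bidirectional fit. Overt toxicity checked alongside by sulforhodamine B protein staining at time of biomarker measurement.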
# [7] = read-out: Human Leukocyte Antigen - DR isotype (HLADR), HLA-DRA (gene 3122); assay: BSK_3C_HLADR: BioMAP Diversity Plus: 3C Assay for Human Leukocyte Antigen - DR isotype (HLADR) Biomarker Activity (AID 2283019); conditions: primary human endothelial cells (HUVEC); actives raise or lower the signal;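 on outcome: ELISA of cell-surface HLA-DR on HUVEC 24 h after dosing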
# Procedure, shortened: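 ELISA readout of surface HLA-DR on human umbilical vein endothelium, taken 24 h after chemical treatment. Gain- and loss-of-signal were both fitted relative to DMSO.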
# [8] = read-out: Interleukin-8 (IL8), CXCL8 (gene 3576); assay: BSK_3C_IL8: BioMAP Diversity Plus: 3C Assay for Interleukin-8 (IL8) Biomarker Activity (AID 2283020); conditions: primary human endothelial cells (HUVEC); actives raise or lower the signal
# Procedure, shortened: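 Human vascular endothelial cells (umbilical vein) in the 3C system; IL-8 level detected by ELISA at 24 h post-dose, with DMSO as baseline.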
# [9] = biological target: human Retinoid X Receptor beta (RXRb), RXRB (gene 6257) (UniProt P28702); assay: ATG_RXRb_TRANS: Attagene TRANS-FACTORIAL HepG2 Assay for human Retinoid X Receptor beta (RXRb) (AID 2283013; active means hit-call score of the fitted dose curve at least 0.9, where 1 is the maximum)
# Procedure, shortened: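 Multiplexed TRANS reporter assay in HepG2; 24 h dosing; reporter mRNA by RT-PCR/CE fluorescence; gain-of-signal relative to DMSO.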
# [10] = biological target: human Thyroid Receptor alpha (THRa1), THRA (gene 7067) (UniProt P10827); assay: ATG_THRa1_TRANS: Attagene TRANS-FACTORIAL HepG2 Assay for human Thyroid Receptor alpha (THRa1) (AID 2283014; active means hit-call score of the fitted dose curve at least 0.9, where 1 is the maximum)
# Procedure, shortened: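 Reporter transcript induction, read by capillary electrophoresis of 6-FAM-labelled RT-PCR products, reflects activity of a transfected THRa1-Gal4 fusion in HepG2 liver cells. Cells were dosed for 24 h; activity was fitted in the positive direction against DMSO.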
# Chain of human Thyroid Receptor alpha (THRa1), THRA (gene 7067) (P10827 whole entry, looked up, the tested form may be a part): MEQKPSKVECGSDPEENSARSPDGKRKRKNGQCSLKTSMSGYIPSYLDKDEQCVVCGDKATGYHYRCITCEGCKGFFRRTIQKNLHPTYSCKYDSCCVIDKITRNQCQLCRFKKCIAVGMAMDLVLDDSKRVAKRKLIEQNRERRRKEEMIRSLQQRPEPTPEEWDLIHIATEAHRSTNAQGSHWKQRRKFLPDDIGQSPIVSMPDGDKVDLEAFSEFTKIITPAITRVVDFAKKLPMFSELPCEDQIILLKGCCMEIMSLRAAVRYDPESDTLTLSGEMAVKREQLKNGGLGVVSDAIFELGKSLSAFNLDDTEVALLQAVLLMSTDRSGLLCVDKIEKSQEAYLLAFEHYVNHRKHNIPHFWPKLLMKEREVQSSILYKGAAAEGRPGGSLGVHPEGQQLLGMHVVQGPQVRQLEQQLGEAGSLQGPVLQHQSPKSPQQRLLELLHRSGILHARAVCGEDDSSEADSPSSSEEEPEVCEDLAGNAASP
# Chain of human Retinoid X Receptor beta (RXRb), RXRB (gene 6257) (P28702 whole entry, looked up): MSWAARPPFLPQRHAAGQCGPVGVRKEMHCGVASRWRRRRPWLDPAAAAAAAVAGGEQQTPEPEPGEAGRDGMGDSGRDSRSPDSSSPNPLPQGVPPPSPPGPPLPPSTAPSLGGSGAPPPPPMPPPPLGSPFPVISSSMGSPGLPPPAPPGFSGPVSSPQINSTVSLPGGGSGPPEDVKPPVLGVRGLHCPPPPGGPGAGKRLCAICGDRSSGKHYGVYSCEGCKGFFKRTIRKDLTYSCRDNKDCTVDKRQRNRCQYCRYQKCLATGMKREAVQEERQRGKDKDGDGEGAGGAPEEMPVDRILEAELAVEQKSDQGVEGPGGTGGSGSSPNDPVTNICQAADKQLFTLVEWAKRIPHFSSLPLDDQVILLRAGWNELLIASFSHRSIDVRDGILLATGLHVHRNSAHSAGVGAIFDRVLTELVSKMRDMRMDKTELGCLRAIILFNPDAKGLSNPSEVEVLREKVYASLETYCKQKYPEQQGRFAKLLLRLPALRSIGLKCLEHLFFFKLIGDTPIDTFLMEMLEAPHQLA
# Chain of Retinoic acid receptor RXR-alpha (Homo sapiens) (P19793 whole entry, looked up, the tested form may be a part): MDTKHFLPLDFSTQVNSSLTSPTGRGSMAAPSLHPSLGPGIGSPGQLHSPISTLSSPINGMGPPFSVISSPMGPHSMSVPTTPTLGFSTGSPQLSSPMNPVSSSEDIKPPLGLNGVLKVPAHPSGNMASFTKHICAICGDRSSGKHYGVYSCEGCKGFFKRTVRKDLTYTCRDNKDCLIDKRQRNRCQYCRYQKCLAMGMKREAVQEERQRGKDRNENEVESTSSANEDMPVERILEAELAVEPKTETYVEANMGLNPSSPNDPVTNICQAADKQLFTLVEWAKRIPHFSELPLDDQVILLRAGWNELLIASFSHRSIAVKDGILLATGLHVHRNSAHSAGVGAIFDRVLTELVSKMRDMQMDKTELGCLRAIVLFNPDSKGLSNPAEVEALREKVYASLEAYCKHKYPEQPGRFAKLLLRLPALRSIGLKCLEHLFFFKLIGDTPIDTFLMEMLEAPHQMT
# Chain of E-selectin (Homo sapiens) (P16581 whole entry, looked up): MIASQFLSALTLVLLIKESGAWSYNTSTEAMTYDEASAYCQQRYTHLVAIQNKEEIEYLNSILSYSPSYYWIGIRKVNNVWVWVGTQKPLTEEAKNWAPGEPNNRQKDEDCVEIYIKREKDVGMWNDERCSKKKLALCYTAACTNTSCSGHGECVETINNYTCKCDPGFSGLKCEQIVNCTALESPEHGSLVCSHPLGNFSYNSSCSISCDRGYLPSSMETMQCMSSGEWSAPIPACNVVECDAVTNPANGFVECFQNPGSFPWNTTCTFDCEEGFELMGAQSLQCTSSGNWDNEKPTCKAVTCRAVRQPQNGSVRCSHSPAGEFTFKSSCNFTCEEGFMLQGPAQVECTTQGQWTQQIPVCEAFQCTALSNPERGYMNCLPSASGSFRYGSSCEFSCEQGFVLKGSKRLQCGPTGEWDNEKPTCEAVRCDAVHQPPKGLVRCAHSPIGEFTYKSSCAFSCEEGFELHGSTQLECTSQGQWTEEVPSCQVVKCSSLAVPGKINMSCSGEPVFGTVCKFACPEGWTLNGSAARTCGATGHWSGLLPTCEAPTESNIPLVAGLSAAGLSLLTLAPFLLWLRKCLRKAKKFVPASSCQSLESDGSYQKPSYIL
# Chain of human RAR-related Orphan Receptor beta (RORb), RORB (gene 6096) (Q92753 whole entry, looked up, the tested form may be a part): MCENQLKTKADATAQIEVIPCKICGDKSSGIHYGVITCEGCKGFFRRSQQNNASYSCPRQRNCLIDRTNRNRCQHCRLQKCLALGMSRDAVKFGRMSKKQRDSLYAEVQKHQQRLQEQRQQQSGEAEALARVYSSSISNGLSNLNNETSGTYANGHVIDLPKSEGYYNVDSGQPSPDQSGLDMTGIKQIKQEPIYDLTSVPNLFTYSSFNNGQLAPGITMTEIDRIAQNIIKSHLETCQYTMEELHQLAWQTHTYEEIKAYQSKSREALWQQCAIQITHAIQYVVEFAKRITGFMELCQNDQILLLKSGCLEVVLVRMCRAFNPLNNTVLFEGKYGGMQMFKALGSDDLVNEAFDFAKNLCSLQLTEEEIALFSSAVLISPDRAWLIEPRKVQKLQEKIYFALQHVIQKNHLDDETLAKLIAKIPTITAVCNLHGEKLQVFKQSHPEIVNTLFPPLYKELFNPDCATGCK
compound,measurement,setting,value
CN1CCN(c2ccccc2/C=C2\SCCN(c3ccc(Cl)c(Cl)c3)C2=O)CC1,outcome,[1],inactive
same,outcome,[2],inactive
same,outcome,[3],inactive
same,AC50,[4],30.9 µM (active)
same,AC50,[5],7.36 µM (active)
same,AC50,[6],20 µM (active)
same,AC50,[7],11.3 µM (active)
same,AC50,[8],3.55 µM (active)
CCCCCCCCCCCCCCCS(=O)(=O)Oc1ccccc1,outcome,[2],inactive
same,outcome,[9],inactive
same,outcome,[10],inactive
same,outcome,[3],inactive
same,outcome,[4],inactive
same,outcome,[5],inactive
same,outcome,[6],inactive
same,outcome,[8],inactive
C=C(C)C(=O)OCCC(F)(F)C(F)(F)C(F)(F)C(F)(F)C(F)(F)C(F)(F)F,outcome,[2],inactive
same,outcome,[9],inactive
same,outcome,[10],inactive
same,outcome,[3],inactive
same,outcome,[4],inactive
same,outcome,[5],inactive
same,outcome,[6],inactive
same,outcome,[7],inactive
same,outcome,[8],inactive
CCCCCCCCC(=O)O,outcome,[2],inactive
same,AC50,[9],65.3 µM (active)
same,outcome,[9],inactive
same,outcome,[3],inactive
same,outcome,[5],inactive
same,outcome,[6],inactive
same,outcome,[7],inactive
same,outcome,[8],inactive
CN(C)C=O,AC50,[2],4.99 µM (active)
same,AC50,[9],0.74 µM (active)
same,outcome,[3],inactive
same,outcome,[5],inactive
same,outcome,[6],inactive
same,outcome,[8],inactive
CCCCC[C@H](O)CC(=O)CCc1ccc(O)c(OC)c1,outcome,[10],inactive
CCCCOCCO,outcome,[10],inactive
same,outcome,[3],inactive
same,outcome,[5],inactive
same,outcome,[6],inactive
same,outcome,[7],inactive
same,outcome,[8],inactive
CN1CCC[C@H]1c1cccnc1,outcome,[2],inactive
same,outcome,[10],inactive
same,outcome,[3],inactive
same,outcome,[4],inactive
same,outcome,[5],inactive
same,outcome,[6],inactive
same,outcome,[8],inactive
CCc1nn(C2CCCCC2)c2cc(C3(C#N)CCC(C(=O)O)CC3)ccc12 (stereo not drawn),outcome,[2],inactive
same,outcome,[9],inactive
same,AC50,[3],9.4 µM (active)
same,AC50,[5],10.6 µM (active)
same,outcome,[6],inactive
same,AC50,[8],7 µM (active)
Oc1cc2ccccc2c2ccccc12,outcome,[2],inactive
same,outcome,[9],inactive
same,AC50,[3],8.36 µM (active)
same,AC50,[5],10 µM (active)
same,AC50,[6],7.67 µM (active)
same,AC50,[7],6.95 µM (active)
same,AC50,[8],9.59 µM (active)
CC(C)CCCCCCOC(=O)CCCCC(=O)OCCCCCCC(C)C,AC50,[9],52.9 µM (active)
same,outcome,[10],inactive
same,outcome,[3],inactive
same,outcome,[5],inactive
same,outcome,[6],inactive
same,outcome,[8],inactive
CCCCCCCCCCCCN1CCCC1=O,outcome,[2],inactive
same,outcome,[9],inactive
same,outcome,[10],inactive
same,AC50,[3],31.8 µM (active)
same,AC50,[5],32.7 µM (active)
same,AC50,[6],27.8 µM (active)
same,AC50,[7],30.2 µM (active)
same,AC50,[8],29.4 µM (active)
CCC(=C(c1ccc(O)cc1)c1ccc(OCCN(C)C)cc1)c1ccccc1,outcome,[2],inactive
same,outcome,[9],inactive
same,outcome,[10],inactive
same,AC50,[3],11.1 µM (active)
same,AC50,[5],8.6 µM (active)
same,AC50,[6],12.5 µM (active)
same,AC50,[8],9.28 µM (active)
Cc1cc(C)c(O)c(C)c1,outcome,[9],inactive
same,outcome,[3],inactive
same,outcome,[5],inactive
same,outcome,[6],inactive
same,outcome,[8],inactive
CC(=O)CC(C)(C)O,outcome,[2],inactive
same,outcome,[9],inactive
same,outcome,[10],inactive
same,outcome,[3],inactive
same,outcome,[5],inactive
same,outcome,[6],inactive
same,outcome,[8],inactive
O=[N+]([O-])c1ccc(O)cc1,outcome,[3],inactive
same,outcome,[5],inactive
same,outcome,[6],inactive
same,outcome,[8],inactive
C#C[C@]1(O)CC[C@H]2[C@@H]3CCC4=CC(=O)CC[C@@H]4[C@H]3CC[C@@]21C,outcome,[2],inactive
same,outcome,[9],inactive
same,outcome,[10],inactive
same,AC50,[3],11.5 µM (active)
same,outcome,[4],inactive
same,AC50,[5],6.01 µM (active)
same,outcome,[6],inactive
same,AC50,[8],5.01 µM (active)
Cc1cc(CCN2CCN(c3nsc4ccccc34)CC2)cc2c1NC(=O)CC2(C)C,outcome,[2],inactive
same,AC50,[3],30.9 µM (active)
same,AC50,[5],30.7 µM (active)
same,AC50,[6],8.35 µM (active)
same,AC50,[8],33.1 µM (active)
c1ccc2c(c1)ccc1ccccc12,outcome,[2],inactive
same,AC50,[9],44.9 µM (active)
same,outcome,[10],inactive
same,outcome,[3],inactive
same,outcome,[4],inactive
same,outcome,[5],inactive
same,outcome,[6],inactive
same,outcome,[8],inactive
COCC(C)OCC(C)O (stereo not drawn),outcome,[3],inactive
same,outcome,[5],inactive
same,outcome,[6],inactive
same,outcome,[8],inactive
